Experimental data from PubChem BioAssay (Tox21).
Results filed as inconclusive are left out. Calls of active or inactive are those of the source. Unless noted, calls follow the shape of the full dose curve.

What was measured:
[1] = qHTS assay to identify small molecule antagonists of the estrogen related receptor signaling pathway with the pleiotropic PPARgamma coactivator (PGC) from Tox21 10K library - cell viability counter screen (AID 1224840; active = well fitted cell-killing curve with a large enough effect in the repeat runs, not every such curve was filed as active; also: nearly all actives have a fitted effect of over 40% in size)
Outline: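 Fluorescence read-out of CellTiter-Fluor viability reagent, added after cells had been exposed to compound in DMSO for 17.5 h at 37 C; 30 min development at 37 C/5% CO2. Cells: PGC/ERR line, 2,000/well.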

[2] = molecular target: Thyrotropin receptor (Homo sapiens) (UniProt P16473); experiment: qHTS assay to identify small molecule agonists of the thyroid stimulating hormone receptor (TSHR) signaling pathway (AID 1224843); also: nearly all actives have a fitted effect of over 45% in size
Outline: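 Using 15 concentrations per compound in triplicate, cAMP production was monitored in TSHR-HEK293 cells after 30 min compound incubation at RT; HTRF reagents followed, with fluorescence intensity recorded after 1 h.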

[3] = qHTS assay to identify small molecule agonists of the hypoxia (HIF-1) signaling pathway - cell viability counter screen (AID 1224844); also: nearly all actives have a fitted effect of over 50% in size
Outline: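 CellTiter-Glo luminescence read-out, 30 min RT, taken in the same wells as the beta-lactamase HRE reporter assay; HRE-bla ME-180 cells, 0.5% dialyzed FBS, 17 hr compound treatment at 37C, 5% CO2.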

[4] = qHTS assay to identify small molecule agonists of H2AX (AID 1224845; active = well fitted activation curve with a large enough effect in the signal ratio in the repeat runs, not every such curve was filed as active; the % refers to the signal ratio)
Outline: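 Wild-type CHO-K1 cells plated overnight, then exposed 3 hr at 37C to compounds at 15 concentrations (0.76% DMSO). Lysed, then HTRF anti-pH2AX(S139)-cryptate/anti-H2AX-d2 detection after 24 hr at room temperature; emissions 665 and 620 nm.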

[5] = qHTS assay to identify small molecule agonists of the hypoxia (HIF-1) signaling pathway (AID 1224846; active = well fitted activation curve with a large enough effect in the signal ratio in the repeat runs, not every such curve was filed as active; the % refers to the signal ratio)
Outline: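 Beta-lactamase FRET read-out (CCF4-AM substrate) from ME-180 cells carrying an HRE-driven bla reporter, after 17 hrs compound exposure at 37C/5% CO2. Cells were seeded at 2,000 per well in 0.5% dialyzed FBS medium and preincubated 5 hrs.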

[6] = qHTS assay to identify small molecule agonists of H2AX - cell viability counter screen (AID 1224847); also: top concentration of the series differs between compounds; nearly all actives have a fitted effect of over 30% in size
Outline: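 Read-out: CellTiter-Glo luminescence, 30 min RT. Cells: wild-type CHO-K1, 1000/well, 10% FBS, plated overnight at 37C. Treatment: 15 concentrations, 3 hr, 37C, 0.76% DMSO.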
% is scaled to controls: 0 for no effect and ±100 for the full control effect.

Chain of Thyrotropin receptor (Homo sapiens) (P16473 whole entry, looked up): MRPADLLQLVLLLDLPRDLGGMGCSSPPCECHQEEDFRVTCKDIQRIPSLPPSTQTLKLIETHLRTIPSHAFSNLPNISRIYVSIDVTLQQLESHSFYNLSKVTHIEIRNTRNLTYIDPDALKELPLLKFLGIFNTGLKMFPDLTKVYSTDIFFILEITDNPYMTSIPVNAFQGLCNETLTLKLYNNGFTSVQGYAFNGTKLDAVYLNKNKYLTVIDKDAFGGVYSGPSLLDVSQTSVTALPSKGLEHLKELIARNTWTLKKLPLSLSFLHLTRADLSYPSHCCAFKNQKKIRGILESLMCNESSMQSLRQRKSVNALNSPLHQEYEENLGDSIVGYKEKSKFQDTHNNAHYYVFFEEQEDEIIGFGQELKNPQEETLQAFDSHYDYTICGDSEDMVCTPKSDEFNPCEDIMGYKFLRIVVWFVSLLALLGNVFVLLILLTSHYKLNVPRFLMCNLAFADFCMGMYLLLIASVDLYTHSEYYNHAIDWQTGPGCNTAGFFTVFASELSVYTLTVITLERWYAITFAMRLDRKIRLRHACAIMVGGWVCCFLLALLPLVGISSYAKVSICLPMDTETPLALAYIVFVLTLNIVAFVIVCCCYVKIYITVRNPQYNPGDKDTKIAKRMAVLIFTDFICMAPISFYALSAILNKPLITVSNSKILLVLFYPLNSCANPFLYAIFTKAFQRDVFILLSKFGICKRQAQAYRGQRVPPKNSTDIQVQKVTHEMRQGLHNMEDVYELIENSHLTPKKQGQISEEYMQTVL

COC(=O)CCCCC(=O)O
inactive: outcome [1] | outcome [2] | outcome [3] | outcome [4] | outcome [5] | outcome [6]

CCOC(=O)CC1(C)OCC(C)O1 (configuration not stated)
inactive: outcome [1] | outcome [2] | outcome [3] | outcome [4] | outcome [5] | outcome [6]

OC1OCCOC1O (configuration not stated)
inactive: outcome [1] | outcome [2] | outcome [3] | outcome [4] | outcome [5] | outcome [6]

CC1CC(=O)CC(C)(C)C1 (configuration not stated)
inactive: outcome [1] | outcome [2] | outcome [3] | outcome [4] | outcome [5] | outcome [6]

CCc1occc(=O)c1O
inactive: outcome [1] | outcome [2] | outcome [3] | outcome [4] | outcome [5] | outcome [6]

O=C(Cl)c1ccccc1[N+](=O)[O-]
inactive: outcome [1] | outcome [2] | outcome [3] | outcome [4] | outcome [5] | outcome [6]

C[Si]1(C)O[Si](C)(C)O[Si](C)(C)O[Si](C)(C)O[Si](C)(C)O1
inactive: outcome [1] | outcome [2] | outcome [3] | outcome [4] | outcome [5] | outcome [6]

CC(=O)Nc1ccc(OC(=O)c2ccccc2OC(C)=O)cc1
inactive: outcome [1] | outcome [2] | outcome [3] | outcome [4] | outcome [5] | outcome [6]

C=C(C)c1cccc(C(C)(C)N=C=O)c1
inactive: outcome [1] | outcome [2] | outcome [3] | outcome [4] | outcome [5] | outcome [6]

C=C(C)[C@@H]1CC=C(C)C(=O)C1
inactive: outcome [1] | outcome [2] | outcome [3] | outcome [4] | outcome [5] | outcome [6]

O=C(O)CSCC(=O)NC1CCSC1=O (configuration not stated)
inactive: outcome [1] | outcome [2] | outcome [3] | outcome [4] | outcome [5] | outcome [6]

CN1C[C@@H]2C[C@H]1CN2c1cc2c(cc1F)c(=O)c(C(=O)O)cn2C1CC1
inactive: viability change, negative = cytotoxic [1] 6.5% [at 19 µM] | activation [2] 1.11% [at 19 µM] | activity change, negative = cytotoxicity [3] 12.6% [at 15.8 µM] | activation (H2AX phosphorylation) [4] -0.432% [at 31.6 µM] | activation [5] -0.622% [at 15.8 µM] | activity change, negative = cytotoxicity [6] 4.25% [at 31.6 µM]

C#CCN[C@@H]1CCc2ccccc21
inactive: outcome [1] | outcome [2] | outcome [3] | outcome [4] | outcome [5] | outcome [6]

CC1(C)[C@H]2CC[C@](C)(C2)[C@H]1O
inactive: outcome [1] | outcome [2] | outcome [3] | outcome [4] | outcome [5] | outcome [6]

CO/N=C(/C(=O)N[C@@H]1C(=O)N2C(C(=O)[O-])=C(C[n+]3ccn4ncccc43)CS[C@H]12)c1nsc(N)n1
inactive: outcome [1] | outcome [2] | outcome [3] | outcome [4] | outcome [5] | outcome [6]

Cc1ccc(C(=O)O)cc1[N+](=O)[O-]
inactive: outcome [1] | outcome [2] | outcome [3] | outcome [4] | outcome [5] | outcome [6]

O=C(O)CONC(=O)c1ccccc1
inactive: outcome [1] | outcome [2] | outcome [3] | outcome [4] | outcome [5] | outcome [6]

Cc1ccc(C)c([N+](=O)[O-])c1
inactive: outcome [1] | outcome [2] | outcome [3] | outcome [4] | outcome [5] | outcome [6]

O=NN(CCCl)C(=O)NC1CCCCC1
inactive: outcome [1] | outcome [2] | outcome [3] | outcome [4] | outcome [5] | outcome [6]

O=Cc1cc2ccccc2o1
inactive: outcome [1] | outcome [2] | outcome [3] | outcome [4] | outcome [5] | outcome [6]

C/C(=C1\CCOC(=O)S1)N(C=O)Cc1cnc(C)nc1N
inactive: outcome [1] | outcome [2] | outcome [3] | outcome [4] | outcome [5] | outcome [6]

CC1(C)Oc2ccc(C#N)cc2[C@@H](N2CCCC2=O)[C@@H]1O
inactive: outcome [1] | outcome [2] | outcome [3] | outcome [4] | outcome [5] | outcome [6]

CC1OCCC1=O (configuration not stated)
inactive: outcome [1] | outcome [2] | outcome [3] | outcome [4] | outcome [5] | outcome [6]

OC1(c2ccc(Cl)cc2)CCNCC1
inactive: outcome [1] | outcome [2] | outcome [3] | outcome [4] | outcome [5] | outcome [6]

COS(=O)(=O)O
inactive: outcome [1] | outcome [2] | outcome [3] | outcome [4] | outcome [5] | outcome [6]

OC[C@H]1O[C@@H](O[C@@H]2[C@@H](CO)O[C@](O)(CO)[C@H]2O)[C@H](O)[C@@H](O)[C@H]1O
inactive: outcome [1] | outcome [2] | outcome [3] | outcome [4] | outcome [5] | outcome [6]

O=C(O)c1cc2ccccc2nc1C(=O)O
inactive: outcome [1] | outcome [2] | outcome [3] | outcome [4] | outcome [5] | outcome [6]

C=CCSSCCC
inactive: outcome [1] | outcome [2] | outcome [3] | outcome [4] | outcome [5] | outcome [6]

CC(=O)CC(=O)OC(C)(C)C
inactive: outcome [1] | outcome [2] | outcome [3] | outcome [4] | outcome [5] | outcome [6]

Cc1ccccc1C(N)=O
inactive: outcome [1] | outcome [2] | outcome [3] | outcome [4] | outcome [5] | outcome [6]

Cc1ccc(C(C)NC(=O)[C@@H](NC(=O)OC(C)C)C(C)C)cc1 (some centres not stated)
inactive: outcome [1] | outcome [2] | outcome [3] | outcome [4] | outcome [5] | outcome [6]

OCCN1CCOCC1
inactive: outcome [1] | outcome [2] | outcome [3] | outcome [4] | outcome [5] | outcome [6]

CCCCOC(=O)C(C)O (configuration not stated)
inactive: outcome [1] | outcome [2] | outcome [3] | outcome [4] | outcome [5] | outcome [6]

COC(C)(OC)OC
inactive: outcome [1] | outcome [2] | outcome [3] | outcome [4] | outcome [5] | outcome [6]

CC(=O)OC1CCCCC1C(C)(C)C (configuration not stated)
inactive: outcome [1] | outcome [2] | outcome [3] | outcome [4] | outcome [5] | outcome [6]

CCOc1ccccc1OCC1CNCCO1 (configuration not stated)
inactive: outcome [1] | outcome [2] | outcome [3] | outcome [4] | outcome [5] | outcome [6]

CCC(=O)Oc1ccc2c(c1)CC[C@@H]1[C@@H]2CC[C@@]2(C)[C@H]1C[C@@H](OC(=O)CC)[C@@H]2OC(=O)CC
inactive: outcome [1] | outcome [2] | outcome [3] | outcome [4] | outcome [5] | outcome [6]

CCC(C)C(=O)OCCc1ccccc1 (configuration not stated)
inactive: outcome [1] | outcome [2] | outcome [3] | outcome [4] | outcome [5] | outcome [6]

CC(=O)C(C)O (configuration not stated)
inactive: outcome [1] | outcome [2] | outcome [3] | outcome [4] | outcome [5] | outcome [6]

O=C(Cn1ccnc1[N+](=O)[O-])NCc1ccccc1
inactive: outcome [1] | outcome [2] | outcome [3] | outcome [4] | outcome [5] | outcome [6]

O/N=C/C=N/O
inactive: outcome [1] | outcome [2] | outcome [3] | outcome [4] | outcome [5] | outcome [6]

CC(=O)OC(C)=O
inactive: outcome [1] | outcome [2] | outcome [3] | outcome [4] | outcome [5] | outcome [6]

COC(=O)c1cccc(Cl)c1
inactive: outcome [1] | outcome [2] | outcome [3] | outcome [4] | outcome [5] | outcome [6]

C=CCN1C[C@H](C(=O)N(CCCN(C)C)C(=O)NCC)C[C@@H]2c3cccc4[nH]cc(c34)C[C@H]21
inactive: outcome [1] | outcome [2] | outcome [3] | outcome [4] | outcome [5] | outcome [6]

CC(C)C1OCCN1CCOC(=O)NCCCCCCNC(=O)OCCN1CCOC1C(C)C (configuration not stated)
inactive: outcome [1] | outcome [2] | outcome [3] | outcome [4] | outcome [5] | outcome [6]

C=CC(=O)OCC1CCCO1 (configuration not stated)
inactive: outcome [1] | outcome [2] | outcome [3] | outcome [4] | outcome [5] | outcome [6]

Cc1ccc(N)cc1S(=O)(=O)O
inactive: outcome [1] | outcome [2] | outcome [3] | outcome [4] | outcome [5] | outcome [6]

COc1cc(/C=C/C(N)=O)cc(OC)c1OC
inactive: outcome [1] | outcome [2] | outcome [3] | outcome [4] | outcome [5] | outcome [6]

CCCCCCCCCCCCCCC(=O)NC(CO)CCCCCCCCCCCCCC (configuration not stated)
inactive: outcome [1] | outcome [2] | outcome [3] | outcome [4] | outcome [5] | outcome [6]

CC(=O)O[Si](C)(OC(C)=O)OC(C)=O
inactive: outcome [1] | outcome [2] | outcome [3] | outcome [4] | outcome [5] | outcome [6]

CC(CO)(CO)CO
inactive: outcome [1] | outcome [2] | outcome [3] | outcome [4] | outcome [5] | outcome [6]

OCC1(CO)COCOC1
inactive: outcome [1] | outcome [2] | outcome [3] | outcome [4] | outcome [5] | outcome [6]

CC(C)c1ccc(C=O)cc1
inactive: outcome [1] | outcome [2] | outcome [3] | outcome [4] | outcome [5] | outcome [6]

C=CCCCCCCCCC(=O)OCCCC
inactive: outcome [1] | outcome [2] | outcome [3] | outcome [4] | outcome [5] | outcome [6]

O=C1OCCO1
inactive: outcome [1] | outcome [2] | outcome [3] | outcome [4] | outcome [5] | outcome [6]

CC(C)NC(=O)c1ccc(C=O)cc1
inactive: outcome [1] | outcome [2] | outcome [3] | outcome [4] | outcome [5] | outcome [6]

CC1(C)O[C@H]2CC(=O)OC[C@]23[C@H]2CC[C@@]4(C)[C@H](c5ccoc5)OC(=O)[C@H]5O[C@]54[C@]2(C)C(=O)C[C@@H]13
inactive: outcome [1] | outcome [2] | outcome [3] | outcome [4] | outcome [5] | outcome [6]

CC(=O)OCC(=O)Nc1cc(C#N)cc(NC(=O)COC(C)=O)c1Cl
inactive: outcome [1] | outcome [2] | outcome [3] | outcome [4] | outcome [5] | outcome [6]

CN(C)C(C)(C)CO
inactive: outcome [1] | outcome [2] | outcome [3] | outcome [4] | outcome [5] | outcome [6]

N#CCC(=O)NN
inactive: outcome [1] | outcome [2] | outcome [3] | outcome [4] | outcome [5] | outcome [6]

CN(C)CCOC(=O)C(c1ccccc1)C1(O)CCCC1 (configuration not stated)
inactive: outcome [1] | outcome [2] | outcome [3] | outcome [4] | outcome [6]

CCn1cc(C(=O)O)c(=O)c2cnc(N3CCCC3)nc21
inactive: viability change, negative = cytotoxic [1] 1.85% [at 8.39 µM] | activation [2] -1.79% [at 8.39 µM] | activity change, negative = cytotoxicity [3] 0.904% [at 6.97 µM] | activation (H2AX phosphorylation) [4] 0.23% [at 14 µM] | activity change, negative = cytotoxicity [6] -5.46% [at 14 µM]

COCCc1ccccn1
inactive: outcome [1] | outcome [2] | outcome [3] | outcome [4] | outcome [5] | outcome [6]

CC(N)CCCC(C)(C)O (configuration not stated)
inactive: outcome [1] | outcome [2] | outcome [3] | outcome [4] | outcome [6]

N[C@@H](CSCCCO)C(=O)O
inactive: viability change, negative = cytotoxic [1] -0.0206% [at 19 µM] | activation [2] 0.239% [at 19 µM] | activity change, negative = cytotoxicity [3] 0.058% [at 15.8 µM] | activation (H2AX phosphorylation) [4] 1.1% [at 31.6 µM] | activation [5] -1.56% [at 15.8 µM] | activity change, negative = cytotoxicity [6] -1.29% [at 31.6 µM]
